# PubChem BioAssay (Tox21)
# “And” between values parts separate entries of the source, which are not always exact repeats. Identical values can stand only once. Inconclusive results are not listed. Where a call stands in place of a potency, no number is given. Unmarked numbers belong to inactive results. The source made the active and inactive calls. The call rests on the fitted dose curve; in most records, active means well fitted curve in the direction sought with a large enough effect in the repeat runs; inconclusive means weak or mixed curves; inactive means no such curve, though single readings can be large; an effect the other way counts as inactive or inconclusive.
# Target: Luciferin 4-monooxygenase (Photinus pyralis) (UniProt P08659)
# Assay: qHTS assay to identify small molecule inhibitors of firefly luciferase (AID 1224835); further: nearly all actives have a fitted effect of over 25% in size
# Details: purified P. pyralis luciferase, luminescence inhibition; series mostly up to 115 µM; activity change, negative = inhibition: at the top concentration
# Procedure, shortened: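 Biochemical qHTS: compounds run as interplate titrations against purified firefly enzyme, with D-luciferin and ATP each at its KM concentration. Light output recorded by CCD imaging.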
# Chain of Luciferin 4-monooxygenase (Photinus pyralis) (P08659 whole entry, looked up): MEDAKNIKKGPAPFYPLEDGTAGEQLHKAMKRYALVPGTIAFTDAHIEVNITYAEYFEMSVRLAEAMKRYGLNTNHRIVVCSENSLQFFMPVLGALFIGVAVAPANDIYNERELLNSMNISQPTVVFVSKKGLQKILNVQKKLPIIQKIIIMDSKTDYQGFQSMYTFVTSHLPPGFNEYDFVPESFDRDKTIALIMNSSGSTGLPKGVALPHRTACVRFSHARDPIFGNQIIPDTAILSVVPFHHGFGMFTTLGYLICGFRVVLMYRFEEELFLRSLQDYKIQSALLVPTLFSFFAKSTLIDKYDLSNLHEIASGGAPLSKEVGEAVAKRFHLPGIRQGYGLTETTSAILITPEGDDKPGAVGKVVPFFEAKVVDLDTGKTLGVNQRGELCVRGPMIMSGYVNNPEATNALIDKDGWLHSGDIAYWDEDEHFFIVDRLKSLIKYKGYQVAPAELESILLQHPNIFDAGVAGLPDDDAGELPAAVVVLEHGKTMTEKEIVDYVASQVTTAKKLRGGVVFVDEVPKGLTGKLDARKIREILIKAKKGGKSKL
row,SMILES,Potency
1,CCCC[n+]1ccccc1,inactive
2,Nc1ccc(Cl)cc1,inactive
3,CC[n+]1ccccc1,inactive
4,CNC,inactive

# Test system: not listed separately
# Assay: qHTS assay to identify small molecule agonists of the constitutive androstane receptor (CAR) signaling pathway - cell viability counter screen (AID 1224836); further: nearly all actives have a fitted effect of over 45% in size; further: potency means the concentration at half of the fitted maximal effect
# Details: HepG2-CYP2B6-hCAR viability, CellTiter-Fluor, 23 h, PK11195 added to every well; series mostly up to 92.4 µM; viability change, negative = cytotoxic: at the top concentration
# Procedure, shortened: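 HepG2 cells stably carrying hCAR and a CYP2B6-2.2kb reporter; 15-concentration compounds plus PK11195 (final 0.75 uM), 23 hr at 37 C/5% CO2. Viability read by CellTiter-Fluor fluorescence.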
SMILES,Potency,"viability change, negative = cytotoxic [%]"
CC(=O)[O][Hg][c]1ccccc1,2.41 µM (active) and 4.33 µM (active) and 5.96 µM (active),
CCCC[n+]1ccc(C)cc1,inactive,
Cc1cc(Cl)ccc1OCC(=O)O,inactive,
CCC(=O)C(CC(C)N(C)C)(c1ccccc1)c1ccccc1 (centres undefined),,-29
Nc1ccc(-c2ccc(N)cc2)cc1,inactive,
CCNc1nc(Cl)nc(NCC)n1,inactive,
O=[N+]([O-])c1ccccc1O,inactive,
O=C(O)C(Cl)(Cl)Cl,inactive,
Cc1cc(-c2ccc(N)c(C)c2)ccc1N,inactive,
O=P1(N(CCCl)CCCl)NCCCO1 (centres undefined),inactive,
O=C(O)c1ccccc1O,inactive,
CCOP(=S)(OCC)Oc1ccc2c(C)c(Cl)c(=O)oc2c1,inactive,
Oc1ccccc1-c1ccccc1,inactive,
COCC(=O)N(c1c(C)cccc1C)C(C)C(=O)OC (centres undefined),inactive,
COc1ccccc1N,inactive,
OCCOc1ccccc1,inactive,
C[C@]12CCC(=O)C=C1CC[C@@H]1[C@@H]2CC[C@]2(C)C(=O)CC[C@@H]12,inactive,
CC[N+](CC)(CC)CC,inactive,
O=C(O)CCl,inactive,
COP(=O)(OC)C(O)C(Cl)(Cl)Cl (centres undefined),inactive,
C1CCC(NC2CCCCC2)CC1,inactive,
CCn1cc[n+](C)c1C,inactive,
Cc1cc(Cl)ccc1N,inactive,
CCCCCCCCCCCC(=O)O,inactive,
CCCCCC[n+]1ccccc1,inactive,
O=[N+]([O-])O,inactive,
CCCC[n+]1ccccc1,inactive,
Nc1ccc(Cl)cc1,inactive,
CC[n+]1ccccc1,inactive,
CNC,inactive,

# Test system: not listed separately
# Assay: qHTS assay to identify small molecule antagonists of the constitutive androstane receptor (CAR) signaling pathway - cell viability counter screen (AID 1224837); further: nearly all actives have a fitted effect of over 45% in size; further: potency means the concentration at half of the fitted maximal effect
# Details: HepG2-CYP2B6-hCAR viability, CellTiter-Fluor, 23 h, co-treated with 50 nM CITCO; series mostly up to 92.4 µM; activity change, negative = cytotoxicity: at the top concentration
# Procedure, shortened: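 Cytotoxicity counter-screen: CellTiter-Fluor fluorescence after 23 h compound exposure (15-point qHTS) in double-stable HepG2-CYP2B6-hCAR cells, with 50 nM CITCO added.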
SMILES,Potency,"activity change, negative = cytotoxicity"
CC(=O)[O][Hg][c]1ccccc1,2.71 µM (active) and 4.33 µM (active) and 5.31 µM (active),
CCCC[n+]1ccc(C)cc1,inactive,
Cc1cc(Cl)ccc1OCC(=O)O,inactive,
CCC(=O)C(CC(C)N(C)C)(c1ccccc1)c1ccccc1 (centres undefined),,-15.9% [at 42.5 µM]
Nc1ccc(-c2ccc(N)cc2)cc1,inactive,
CCNc1nc(Cl)nc(NCC)n1,inactive,
O=[N+]([O-])c1ccccc1O,inactive,
O=C(O)C(Cl)(Cl)Cl,inactive,
Cc1cc(-c2ccc(N)c(C)c2)ccc1N,inactive,
O=P1(N(CCCl)CCCl)NCCCO1 (centres undefined),inactive,
O=C(O)c1ccccc1O,inactive,
CCOP(=S)(OCC)Oc1ccc2c(C)c(Cl)c(=O)oc2c1,inactive,
Oc1ccccc1-c1ccccc1,inactive,
COCC(=O)N(c1c(C)cccc1C)C(C)C(=O)OC (centres undefined),inactive,
COc1ccccc1N,inactive,
OCCOc1ccccc1,inactive,
C[C@]12CCC(=O)C=C1CC[C@@H]1[C@@H]2CC[C@]2(C)C(=O)CC[C@@H]12,inactive,
CC[N+](CC)(CC)CC,inactive,
O=C(O)CCl,inactive,
COP(=O)(OC)C(O)C(Cl)(Cl)Cl (centres undefined),inactive,
C1CCC(NC2CCCCC2)CC1,inactive,
CCn1cc[n+](C)c1C,inactive,
Cc1cc(Cl)ccc1N,inactive,
CCCCCCCCCCCC(=O)O,inactive,
CCCCCC[n+]1ccccc1,inactive,
O=[N+]([O-])O,inactive,
CCCC[n+]1ccccc1,inactive,
Nc1ccc(Cl)cc1,inactive,
CC[n+]1ccccc1,inactive,
CNC,inactive,
